# From PubChem BioAssay
# 3CLpro inhibitor – SARS-CoV 3CLpro protease inhibition. AID 1706. P0C6X7. actives 0.14% (n = 290,000). inhibition, % at 6 µM. recombinant SARS-CoV 3CLpro, quenched FRET peptide cleavage; in the data active means inhibition above about 12%
# Autofluor counter – counter-screen for toxin protease inhibitors: compound fluorescence | compound autofluorescence counterscreen, microsphere flow cytometry; active compounds read high | fluorescence intensity (no concentration beside the values) | actives 3.1% (n = 360,000); in the data active means fluorescence intensity above about 16000; inconclusive means no clear call, values can overlap the other calls
# BoNT-A LC inh2 – BoNT A light chain protease inhibition; multiplex microsphere protease substrate cleavage, flow cytometry; inhibition, % at 10 µM; actives 0.17% (n = 360,000); further: plate controls were buffer without enzyme for full effect and enzyme alone for no effect
# CCHFV vOTU inh – blocks the CCHF virus ovarian tumor domain protease; CCHFV vOTU protease, Pep-AMC fluorescence; inhibition, % at 11.5 µM; actives 0.55% (n = 370,000); in the data active means inhibition above about 30%; further: 0% = vehicle wells with enzyme and 100% = no enzyme wells
# BoNT F protease – inhibitors of Botulinum neurotoxin F light chain protease; actives 0.22% (n = 360,000); Multiplex microsphere protease cleavage assay, flow cytometry; inhibition, % at 10 µM; in the data active means inhibition above about 35%, passing the limit was not always enough; inconclusive means no clear call, values can overlap the other calls; further: plate controls were buffer without enzyme for full effect and enzyme alone for no effect
# Anthrax LF inh2 – anthrax lethal factor protease inhibition; multiplex microsphere protease cleavage assay, LF; AID 588501; inhibition, % at 10 µM; actives 0.12% (n = 360,000); further: plate controls were buffer without enzyme for full effect and enzyme alone for no effect
# Target sequence (P15917 whole entry, looked up): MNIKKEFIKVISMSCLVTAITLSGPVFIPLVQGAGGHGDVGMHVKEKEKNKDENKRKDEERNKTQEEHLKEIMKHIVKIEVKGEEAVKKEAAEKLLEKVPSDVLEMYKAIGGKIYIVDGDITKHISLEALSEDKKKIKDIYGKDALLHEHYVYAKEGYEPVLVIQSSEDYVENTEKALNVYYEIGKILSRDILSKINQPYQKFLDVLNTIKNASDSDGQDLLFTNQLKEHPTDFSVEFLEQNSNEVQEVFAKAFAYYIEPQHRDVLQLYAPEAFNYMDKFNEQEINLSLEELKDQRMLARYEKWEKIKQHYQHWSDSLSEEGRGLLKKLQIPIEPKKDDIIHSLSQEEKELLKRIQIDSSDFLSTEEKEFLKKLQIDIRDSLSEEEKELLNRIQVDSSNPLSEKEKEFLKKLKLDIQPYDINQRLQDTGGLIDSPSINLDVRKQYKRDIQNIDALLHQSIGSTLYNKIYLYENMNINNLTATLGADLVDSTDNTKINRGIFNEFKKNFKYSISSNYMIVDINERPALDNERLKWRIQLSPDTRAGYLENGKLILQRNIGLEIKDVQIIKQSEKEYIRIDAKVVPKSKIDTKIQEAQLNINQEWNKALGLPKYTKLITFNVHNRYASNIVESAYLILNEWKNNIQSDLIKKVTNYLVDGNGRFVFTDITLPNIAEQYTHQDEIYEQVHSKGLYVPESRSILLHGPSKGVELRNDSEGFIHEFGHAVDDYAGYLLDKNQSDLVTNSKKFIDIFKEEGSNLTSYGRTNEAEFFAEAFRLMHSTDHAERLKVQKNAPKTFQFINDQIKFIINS
# Active calls of the source: *; ? = inconclusive; . = not tested or not shown. In the library only some 3.9% were active in any assay of this set; here they are far more common. Unless noted, no stated cut-off is given here; in the data, active means inhibition above about 30%; inconclusive means no clear call, values can overlap the other calls; inactive means below that.
SMILES,3CLpro inhibitor,Autofluor counter,BoNT-A LC inh2,CCHFV vOTU inh,BoNT F protease,Anthrax LF inh2
Cc1c(NC(=O)C(C)OC(=O)c2sc3ccccc3c2Cl)c(=O)n(-c2ccccc2)n1C (centres undefined),0,2440,0,0,-5,1
CCOC(=O)C1CCCN(C2CC(=O)N(c3cccc(C(F)(F)F)c3)C2=O)C1 (centres undefined),4,23785*,?,-1,-5,-3
Cc1ccc(S(=O)(=O)C(C#N)c2nc3ccccc3nc2N2CC(C)OC(C)C2)cc1C (centres undefined),9,17403*,0,5,-4,3
CCN(CC)CCN1C(=O)c2oc3ccccc3c(=O)c2C1c1ccc(F)cc1 (centres undefined),1,21092*,-2,-6,-3,-4
CCOC(=O)c1ccc(NC(=O)CSc2nnnn2CCCO)cc1,-1,22895*,-1,-6,-3,-1
Nn1c(SCC(=O)NC2CCCCC2)nnc1-c1cc(-c2ccc(F)cc2)n[nH]1,.,.,.,-1,.,.
CCn1cc(C(=O)OCC(=O)Nc2cccc(S(=O)(=O)N3CCOCC3)c2)c(=O)c2ccc(C)nc21,0,16363*,?,-9,-1,0
CC(C)OCCCn1c(=N)c(C(N)=S)cc2c(=O)n3ccccc3nc21,-6,5395,35*,-110,-56,-52
COc1ccc(C(=O)N2CCCC(C(=O)N3CCCCCC3)C2)cc1 (centres undefined),1,20377*,-2,2,-4,-4
COc1cccc(-c2nnc3sc(-c4ccccc4)nn23)c1,-2,20646*,?,11,-2,1
Cc1cc(NC(=O)c2ccccc2)no1,-2,3880,-2,10,6,0
O=C(NCc1cccs1)C1CCCN(S(=O)(=O)c2ccccc2)C1 (centres undefined),.,.,.,-14,.,.
C[C@H](O)[C@@H]1C(=O)N2CCc3c([nH]c4c(-c5ccc6c(c5)OCO6)cccc34)[C@@H]2C[C@@H]1N(C)C(=O)OCc1ccccc1,.,.,.,6,.,.
C=C(C)c1cccc(C(C)(C)NC(=O)NCc2ccc(OC)c(OC)c2)c1,1,23352*,0,-1,-2,-4
Cn1c(-c2cccc(Br)c2)cnc1NCc1cccnc1,0,23394*,-2,1,-4,-2
COCCNC(=O)Nc1ccc2nc(-c3cccs3)c(-c3cccs3)nc2c1,-2,4576,132*,-3,42*,57*
Cc1ccc(C)c(-n2c(-c3csc(C)c3)n[nH]c2=S)c1,-1,13477,9,-11,11,-13
O=C1c2cccc3c(O)ccc(c23)C(=O)N1Cc1ccccc1,-5,7829,1,12,111*,51*
CCOC(=O)C1CCCN(C(=O)c2cc3c(C)nc4ccccc4c3o2)C1 (centres undefined),-9,22194*,0,-2,3,1
CCCn1c(SCC(=O)Nc2nc3c(s2)CCCC3)nc2c1c(=O)n(C)c(=O)n2C,-4,23637*,-1,14,-2,0
Cc1cccc(C)c1NC(=O)CSc1nc2ccccc2c(=O)[nH]1,4,22821*,?,-3,-1,0
Cc1nc2ncnn2c(N2CCC(C(=O)NC3CCCC3)CC2)c1Cc1ccccc1,-4,11151,0,-6,1,-1
CCOC(=O)N1CCN(c2cc(=O)n(-c3ccc(OC)cc3)c(=O)[nH]2)CC1,-1,9865,0,0,1,-4
Cc1nn(C)cc1/C=N/n1nnnc1N,3,17300*,6,-4,6,-11
CCOC(=O)c1c(C)[nH]c(C(=O)COC(=O)COc2ccccc2C)c1C,-4,2053,0,12,-3,0
SMILES,3CLpro inhibitor,Autofluor counter,BoNT-A LC inh2,CCHFV vOTU inh,BoNT F protease,Anthrax LF inh2
COC(=O)c1cc2c(c3c4cc(C)ccc4n(S(=O)(=O)c4ccc(OC)cc4)c13)C(=O)N(Cc1ccccc1OC)C2,.,.,.,0,.,.
CCCCOc1ccc(C(=O)N/C(=C/C=C/c2ccccc2)C(=O)O)cc1,4,4622,0,29,-2,-3
COc1ccc(N2C3=[N+](CCCC3)CC2(C)O)cc1 (centres undefined),.,16662*,-3,4,-4,-4
COc1cc2c(cc1OC)C(c1ccc(-c3ccccc3Cl)o1)=NCC2,-14,20487*,7,-2,6,0
Cc1cc(=O)[nH]c(S/C=C/c2ccccc2)n1,-5,20598*,-2,-11,-3,-2
Cc1cc([N+](=O)[O-])c2[nH]c(C(=O)N/N=C/c3ccccc3C(=O)O)c(-c3ccccc3)c2c1,-2,19535*,1,-13,-1,2
CCOC(=O)c1ccc2c(c1)N(CC(=O)N1CCCC1)C(=O)C(C)(C)O2,-3,23746*,?,8,-4,-2
O=C(C(c1ccccc1)c1ccccc1)N1CCC(c2nc(-c3ccccc3Cl)no2)CC1,5,2325,0,-2,4,-3
CC(C)(C)C(=O)NC1CCCCN(Cc2ccc(Cl)cc2)C1=O (centres undefined),.,.,.,2,.,.
C/C(CC1CC(COCCC(C)C)OC1=O)=N\NC(N)=S (centres undefined),2,20283*,1,-12,1,-2
C(=N\c1nc2ccccc2[nH]1)/c1cccs1,1,23619*,?,-3,-2,-2
COc1ccc(-n2c(SCC(=O)N3CCCC3)nnc2-c2ccncc2)cc1,.,.,.,-7,.,.
COc1ccc(CNC(=O)c2ccc(N3CCOCC3)c([N+](=O)[O-])c2)cc1,1,2545,-1,-6,-4,0
c1ccc2c(c1)ncc1cccn12,1,8837,0,-216,-2,-6
O=[N+]([O-])c1cccc(CN(CCO)Cc2ccccc2)c1,0,16829*,-1,-2,-5,-1
O=C(NCCCN1CCOCC1)c1cc(-c2ccc(F)cc2)on1,-4,18525*,6,6,9,2
CCOC(=O)N1CCN(c2c(NCCN3CCN(Cc4ccccc4)CC3)c(=O)c2=O)CC1,2,4290,0,5,-6,-3
Cc1ccccc1Oc1ncnc2sccc12,-7,18377*,4,4,4,-17
Cc1ccc(-n2nc(C)c(NS(=O)(=O)c3ccccc3)c2C)cc1C,4,8049,0,-9,0,-3
N#Cc1ccc2nc(-c3ccc(CN4CCC5(CC4)CNc4ccccc45)cc3)c(-c3ccccc3)nc2c1,.,.,.,20,.,.
O=C(O)c1[nH]c2ccccc2c1C(c1ccccc1)c1c(C(=O)O)[nH]c2ccccc12,2,3286,2,18,?,-2
O=C(CSc1nc2ccccc2c(=O)n1CC1CCCO1)N1CCN(c2ccccc2)CC1 (centres undefined),5,21377*,2,-1,2,-1
Cc1ccn(-c2n[nH]c(C)c2[N+](=O)[O-])n1,1,4932,-2,-10,-5,3
COc1ccccc1NC(=O)c1csc2c1CCCC2,-6,19509*,?,4,1,-4
CC(C)n1nnnc1-c1cccc(Cl)c1,2,17953*,7,-3,8,-20
CCC(C)[C@@H](C(=O)OC)N(Cc1cn(Cc2ccccc2)nn1)S(=O)(=O)c1ccccc1Br (some centres undefined),.,.,.,2,.,.
CCCCc1nnc(NC(=O)CSc2nc(=O)cc(N)n2-c2cccc(C)c2)s1,-1,16503*,0,0,0,-1
